# Measurements taken from PubChem BioAssay (NCATS).
# “And” between values parts separate entries of the source, which are not always exact repeats. Equal values may be shown once. Inconclusive results are not listed. The source made the active and inactive calls. Unless noted, calls come from the whole dose curve.
# System: not listed separately
# Test: qHTS Assay for Identification of Small Molecule Inducers of Hypoxia Response (AID 2120; active = well fitted curve in the direction sought with a large enough effect in the signal ratio, with a control signal flat, not every such curve was filed as active; the % refers to the signal ratio; note: 0% is about no effect)
# Settings: hypoxia response reporter cells, beta-lactamase ratio readout; series mostly up to 104 µM; activation: at the top concentration
# Procedure, shortened: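 Reporter induction read as the CCF4 blue/green (460nm/530nm) emission ratio after 2.5 h dye loading at room temperature. ME-180 HRE-beta-lactamase cells received titrated compounds for 17 h at 37 degrees Celsius; AC50 values derived.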
row,Compound,activation
1,CC(C#N)CCC#N (centres undefined),-0.121% (inactive)
2,Nc1cc(Cl)ccc1Cl,0.302% (inactive)
3,Nc1cccc(Cl)c1,0.911% (inactive)
4,ClCc1ccccc1,0.766% (inactive)
5,CCC/C=N/O,0.604% (inactive)
6,COc1c(C(C)(C)C)cc([N+](=O)[O-])c(C)c1[N+](=O)[O-],0.609% (inactive)
7,O=S(=O)(Cl)c1ccccc1,1.32% (inactive)
8,C=CCOCC1CO1 (centres undefined),0.302% (inactive)
9,c1ccoc1,0.964% (inactive)
10,Clc1ccccc1,0.766% (inactive)
11,ClC(Cl)(Cl)C(Cl)(Cl)Cl,0.897% (inactive)
12,CCOC(=O)C1OC1(C)c1ccccc1 (centres undefined),0.809% (inactive)
13,C/C=C/CC#N,0.0046% (inactive)
14,ClC(Cl)C(Cl)Cl,0.575% (inactive)
15,C=CCCl,0.351% (inactive)
16,Oc1c(Cl)cccc1Cl,0% (inactive)
17,Brc1cccc(-c2ccccc2)c1,1.52% (inactive)
18,C=CCO,1.67% (inactive)
19,OCCCCO,-0.0601% (inactive)
20,Nn1cnnc1,-0.237% (inactive)

row,Compound,activation
1,BrCCc1ccccc1,0.265% (inactive)
2,Cc1ccccc1[N+](=O)[O-],0.205% (inactive)
3,CCCCOC(=O)c1ccccc1N,0.809% (inactive)
4,Clc1cc(Cl)c(Cl)c(Cl)c1,-0.0046% (inactive)
5,Cc1ccc(N)c(C)c1,1.17% (inactive)
6,C1CC2OC2CC1C1CO1 (centres undefined),-0.627% (inactive)
7,CN(C)C(=O)Cl,1.56% (inactive)
8,CC(=O)NNc1ccccc1,-0.0185% (inactive)
9,Cc1ccc(N=C=O)cc1N=C=O,0.916% (inactive)
10,O=C(Cl)OCc1ccccc1,-0.0975% (inactive)
11,C=CC(=O)OC,0.653% (inactive)
12,CCN(CC)N=O,0.311% (inactive)
13,OCC(Cl)CCl (centres undefined),1.19% (inactive)
14,CC(C)CON=O,-0.947% (inactive)
15,CC[N+](=O)[O-],0.906% (inactive)
16,CC(C)(Cl)[N+](=O)[O-],0.302% (inactive)
17,C[N+](=O)[O-],0.0046% (inactive)
18,CC(C)OC(=O)Cc1ccccc1,-0.262% (inactive)
19,ClCC(Br)CBr (centres undefined),-0.443% (inactive)

# Molecular target: Estrogen receptor (Homo sapiens) (UniProt P03372)
# Test: qHTS assay for small molecule antagonists of estrogen receptor alpha signaling (AID 588513; active = well fitted curve in the direction sought with a large enough effect in the signal ratio, with a control signal flat, not every such curve was filed as active; the % refers to the signal ratio; note: % is set by controls: 0 for no effect and ±100 for the full control effect)
# Settings: ER-alpha-UAS-bla HEK293, beta-lactamase ratio, antagonist mode; series mostly up to 76.9 µM; activity, negative = inhibition: at the top concentration
# Procedure, shortened: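 ER-alpha-UAS-bla GripTite HEK 293 cells in 2% charcoal/dextran-treated FBS medium; compounds titrated (1:2, duplicate), then stimulated with 0.5 nM 17-beta-estradiol for 18 h at 37C. CCF4 beta-lactamase fluorescence; Hill-fit IC50 and efficacy.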
# Sequence of Estrogen receptor (Homo sapiens) (P03372 whole entry, looked up): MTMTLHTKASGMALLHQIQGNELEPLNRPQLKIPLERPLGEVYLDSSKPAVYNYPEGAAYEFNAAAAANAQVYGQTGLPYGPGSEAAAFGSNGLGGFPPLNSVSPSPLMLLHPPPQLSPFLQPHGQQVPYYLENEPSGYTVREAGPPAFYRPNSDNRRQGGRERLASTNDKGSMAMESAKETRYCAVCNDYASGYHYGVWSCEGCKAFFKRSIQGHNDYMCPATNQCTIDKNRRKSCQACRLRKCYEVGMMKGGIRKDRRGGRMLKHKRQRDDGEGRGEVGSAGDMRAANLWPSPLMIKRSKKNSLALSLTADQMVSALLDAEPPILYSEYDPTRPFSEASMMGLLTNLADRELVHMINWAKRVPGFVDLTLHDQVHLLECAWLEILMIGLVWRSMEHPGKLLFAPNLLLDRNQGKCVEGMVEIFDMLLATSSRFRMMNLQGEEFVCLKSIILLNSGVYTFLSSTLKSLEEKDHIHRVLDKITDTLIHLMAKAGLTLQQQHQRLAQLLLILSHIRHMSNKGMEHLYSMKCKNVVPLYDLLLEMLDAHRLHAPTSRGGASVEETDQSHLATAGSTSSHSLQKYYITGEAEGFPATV
row,Compound,"activity, negative = inhibition"
1,CC(C#N)CCC#N (centres undefined),2.92% (inactive)
2,Nc1cccc(Cl)c1,-12.7% (inactive)
3,ClCc1ccccc1,20.4% (inactive)
4,CCC/C=N/O,12.9% (inactive)
5,COc1c(C(C)(C)C)cc([N+](=O)[O-])c(C)c1[N+](=O)[O-],12.7% (inactive)
6,C=CCOCC1CO1 (centres undefined),11.5% (inactive)
7,c1ccoc1,-0.466% (inactive)
8,ClC(Cl)(Cl)C(Cl)(Cl)Cl,-32.8% (inactive)
9,C/C=C/CC#N,20.4% (inactive)
10,Oc1c(Cl)cccc1Cl,0.699% (inactive)
11,Brc1cccc(-c2ccccc2)c1,4.33% (inactive)
12,Cc1ccccc1[N+](=O)[O-],0.634% (inactive)
13,CN(C)C(=O)Cl,15.8% (inactive)
14,OCC(Cl)CCl (centres undefined),-10.7% (inactive)
15,C[N+](=O)[O-],-5.19% (inactive)
16,CC(C)OC(=O)Cc1ccccc1,1.31% (inactive)
17,ClCC(Br)CBr (centres undefined),-2.69% (inactive)

# Molecular target: Estrogen receptor (Homo sapiens) (UniProt P03372)
# Test: qHTS assay for small molecule agonists of estrogen receptor alpha signaling (AID 588514); note: nearly all actives have a fitted effect of over 70% in size; note: potency is the fitted concentration of half-maximal effect;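 for activation: 0% = vehicle only and 100% = reference agonist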
# Settings: ER-alpha-UAS-bla HEK293, beta-lactamase ratio, 18 h; series mostly up to 76.8 µM; activation: at the top concentration
# Procedure, shortened: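 EC50 and efficacy came from Hill fits of beta-lactamase reporter signal (CCF4 dye, 2 h at room temperature) scaled between DMSO and 20 nM 17-beta-estradiol. Agonist mode: HEK293 ER-alpha-UAS-bla cells in charcoal/dextran-stripped serum medium, 18 h compound exposure at 37 C.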
Compound,activation,Potency
CC(C#N)CCC#N (centres undefined),1.94% (inactive),
Nc1cccc(Cl)c1,1.43% (inactive),
ClCc1ccccc1,3.57% (inactive),
CCC/C=N/O,-2.98% (inactive),
COc1c(C(C)(C)C)cc([N+](=O)[O-])c(C)c1[N+](=O)[O-],,7.08 µM (active)
C=CCOCC1CO1 (centres undefined),0.785% (inactive),
c1ccoc1,-2.4% (inactive),
Clc1ccccc1,-4.07% (inactive),
ClC(Cl)(Cl)C(Cl)(Cl)Cl,-5.54% (inactive),
C/C=C/CC#N,4.77% (inactive),
ClC(Cl)C(Cl)Cl,-3.66% (inactive),
C=CCCl,5.7% (inactive),
Oc1c(Cl)cccc1Cl,4.39% (inactive),
Brc1cccc(-c2ccccc2)c1,0.0987% (inactive),
Nn1cnnc1,-1.17% (inactive),
Cc1ccccc1[N+](=O)[O-],-5.83% (inactive),
Clc1cc(Cl)c(Cl)c(Cl)c1,-4.12% (inactive),
C1CC2OC2CC1C1CO1 (centres undefined),,inactive
CN(C)C(=O)Cl,-3.15% (inactive),
O=C(Cl)OCc1ccccc1,0.0864% (inactive),
OCC(Cl)CCl (centres undefined),-3% (inactive),
CC(C)CON=O,1.74% (inactive),
C[N+](=O)[O-],-1.33% (inactive),
CC(C)OC(=O)Cc1ccccc1,2.48% (inactive),
ClCC(Br)CBr (centres undefined),-3.9% (inactive),

# Molecular target: Bile acid receptor (Homo sapiens) (UniProt Q96RI1)
# Test: qHTS assay for small molecule antagonists of farnesoid X receptor signaling (AID 588526); note: % is set by controls: 0 for no effect and ±100 for the full control effect
# Settings: HEK293T FXR-UAS-bla, beta-lactamase ratio, antagonist mode; series mostly up to 76.7 µM; activity change, negative = inhibition: at the top concentration
# Procedure, shortened: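 Antagonist mode: titrated compounds tested against chenodeoxycholic acid stimulation (normalized to 50 uM CDCA and DMSO) in GeneBLAzer HEK293T cells for 16 h. Beta-lactamase read by CCF4 fluorescence; IC50 from Hill fits.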
# Sequence of Bile acid receptor (Homo sapiens) (Q96RI1 whole entry, looked up): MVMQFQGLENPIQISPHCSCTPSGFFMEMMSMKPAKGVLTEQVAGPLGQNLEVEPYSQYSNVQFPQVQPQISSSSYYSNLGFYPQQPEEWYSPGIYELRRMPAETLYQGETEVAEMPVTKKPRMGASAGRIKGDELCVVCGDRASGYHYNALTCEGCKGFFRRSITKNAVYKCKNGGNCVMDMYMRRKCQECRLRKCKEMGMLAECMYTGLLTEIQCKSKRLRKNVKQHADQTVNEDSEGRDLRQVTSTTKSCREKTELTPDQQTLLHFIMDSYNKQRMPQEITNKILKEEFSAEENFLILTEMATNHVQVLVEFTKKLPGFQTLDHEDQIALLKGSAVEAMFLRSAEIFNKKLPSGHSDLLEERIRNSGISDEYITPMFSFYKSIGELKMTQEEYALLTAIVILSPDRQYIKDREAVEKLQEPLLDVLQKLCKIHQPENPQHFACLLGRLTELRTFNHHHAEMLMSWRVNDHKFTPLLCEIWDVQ
Compound,"activity change, negative = inhibition",outcome
Nc1cccc(Cl)c1,-16.9% (inactive),
CCC/C=N/O,-3.08% (inactive),
O=S(=O)(Cl)c1ccccc1,,inactive
C=CCOCC1CO1 (centres undefined),-20% (inactive),
c1ccoc1,-2.95% (inactive),
C/C=C/CC#N,-6.19% (inactive),
ClC(Cl)C(Cl)Cl,-1.28% (inactive),
Brc1cccc(-c2ccccc2)c1,4.62% (inactive),
OCCCCO,-9.94% (inactive),
Cc1ccc(N)c(C)c1,-5.98% (inactive),
C1CC2OC2CC1C1CO1 (centres undefined),,inactive
CC(=O)NNc1ccccc1,-11.8% (inactive),
C=CC(=O)OC,-0.152% (inactive),
CC(C)(Cl)[N+](=O)[O-],4.92% (inactive),

# Molecular target: Bile acid receptor (Homo sapiens) (UniProt Q96RI1)
# Test: qHTS assay for small molecule agonists of farnesoid X receptor signaling (AID 588527);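 note: 0% = vehicle basal and 100% = reference agonist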
# Settings: HEK293T FXR-UAS-bla, beta-lactamase ratio, 16 h; active compounds read high
# Procedure, shortened: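 FXR-UAS-bla HEK293T cells (10% dialyzed FBS) preincubated 5-7 h at 37 C, then compounds at up to 92 uM for 16 h at 37 C. CCF4 beta-lactamase read-out after 2 h RT. Normalized to chenodeoxycholic acid (100 uM) and DMSO; Hill fit gave EC50 and efficacy.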
row,Compound,activation
1,Nc1cccc(Cl)c1,-2.3% (inactive)
2,CCC/C=N/O,0.311% (inactive)
3,O=S(=O)(Cl)c1ccccc1,1.82% (inactive)
4,C=CCOCC1CO1 (centres undefined),-2.32% (inactive)
5,C/C=C/CC#N,-1.31% (inactive)
6,ClC(Cl)C(Cl)Cl,-2.53% (inactive)
7,Brc1cccc(-c2ccccc2)c1,-2.22% (inactive)
8,OCCCCO,-2.93% (inactive)
9,CCCCOC(=O)c1ccccc1N,0.511% (inactive)
10,Cc1ccc(N)c(C)c1,3.12% (inactive)
11,C1CC2OC2CC1C1CO1 (centres undefined),-0.198% (inactive)
12,CC(=O)NNc1ccccc1,-3.51% (inactive)
13,C=CC(=O)OC,1.11% (inactive)
14,CCN(CC)N=O,-2.25% (inactive)
15,CC(C)(Cl)[N+](=O)[O-],0.224% (inactive)

# Molecular target: Glucocorticoid receptor (Homo sapiens) (UniProt P04150)
# Test: qHTS assay for small molecule agonists of glucocorticoid receptor signaling (AID 588532; active = well fitted curve in the direction sought with a large enough effect in the signal ratio, with a control signal flat; the % refers to the signal ratio;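 note: 100% = dexamethasone at 0.1 µM and 0% = DMSO only wells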)
# Settings: HeLa MMTV-bla, beta-lactamase ratio, agonist, 18 h; active compounds read high; percent of dexamethasone control, DMSO zero
# Procedure, shortened: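 MMTV-bla HeLa beta-lactamase reporter cells in 1% charcoal/dextran FBS medium, compounds up to 92 uM for 18 h at 37 C, CCF4 readout; normalized to 0.1 uM dexamethasone (100%), EC50 and efficacy from Hill fits.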
# Sequence of Glucocorticoid receptor (Homo sapiens) (P04150 whole entry, looked up): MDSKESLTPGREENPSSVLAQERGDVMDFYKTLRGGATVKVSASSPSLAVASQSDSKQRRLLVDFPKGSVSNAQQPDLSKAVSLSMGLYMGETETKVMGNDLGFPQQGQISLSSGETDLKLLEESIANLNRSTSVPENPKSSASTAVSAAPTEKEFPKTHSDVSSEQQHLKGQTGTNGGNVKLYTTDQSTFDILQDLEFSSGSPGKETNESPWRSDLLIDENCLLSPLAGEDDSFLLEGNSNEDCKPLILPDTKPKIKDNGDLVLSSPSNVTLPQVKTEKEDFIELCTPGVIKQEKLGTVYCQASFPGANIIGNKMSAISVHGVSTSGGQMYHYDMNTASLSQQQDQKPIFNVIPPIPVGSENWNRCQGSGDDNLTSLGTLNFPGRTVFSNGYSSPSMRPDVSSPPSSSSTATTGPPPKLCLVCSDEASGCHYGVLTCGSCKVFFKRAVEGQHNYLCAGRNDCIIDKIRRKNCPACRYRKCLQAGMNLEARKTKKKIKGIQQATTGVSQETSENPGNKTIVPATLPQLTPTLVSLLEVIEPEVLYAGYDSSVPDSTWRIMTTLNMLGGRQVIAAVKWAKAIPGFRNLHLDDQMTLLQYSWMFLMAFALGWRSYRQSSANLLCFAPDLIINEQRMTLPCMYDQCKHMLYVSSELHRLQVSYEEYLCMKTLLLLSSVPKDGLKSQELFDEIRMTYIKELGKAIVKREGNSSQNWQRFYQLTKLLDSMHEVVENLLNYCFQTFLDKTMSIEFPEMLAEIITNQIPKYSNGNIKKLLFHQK
row,Compound,activation
1,CC(C#N)CCC#N (centres undefined),5.21% (inactive)
2,Nc1cc(Cl)ccc1Cl,-3.66% (inactive)
3,CCC/C=N/O,5.99% (inactive)
4,COc1c(C(C)(C)C)cc([N+](=O)[O-])c(C)c1[N+](=O)[O-],-4.08% (inactive)
5,C=CCOCC1CO1 (centres undefined),4.14% (inactive)
6,c1ccoc1,-5.47% (inactive)
7,Clc1ccccc1,-4.89% (inactive)
8,ClC(Cl)(Cl)C(Cl)(Cl)Cl,5.68% (inactive)
9,CCOC(=O)C1OC1(C)c1ccccc1 (centres undefined),-3.51% (inactive)
10,ClC(Cl)C(Cl)Cl,1.52% (inactive)
11,C=CCCl,2.78% (inactive)
12,Brc1cccc(-c2ccccc2)c1,-4.94% (inactive)
13,C=CCO,3.6% (inactive)
14,OCCCCO,-5.33% (inactive)
15,Nn1cnnc1,-5.65% (inactive)
16,Cc1ccccc1[N+](=O)[O-],-7.47% (inactive)
17,CCCCOC(=O)c1ccccc1N,-1.38% (inactive)
18,Clc1cc(Cl)c(Cl)c(Cl)c1,16.9% (inactive)
19,Cc1ccc(N)c(C)c1,-0.661% (inactive)
20,CN(C)C(=O)Cl,12.7% (inactive)
21,Cc1ccc(N=C=O)cc1N=C=O,4.9% (inactive) and -2.62% (inactive)
22,O=C(Cl)OCc1ccccc1,-1.41% (inactive)
23,OCC(Cl)CCl (centres undefined),11.4% (inactive)
24,CC(C)CON=O,2.25% (inactive)
25,CC[N+](=O)[O-],5.8% (inactive)
26,CC(C)(Cl)[N+](=O)[O-],-3.18% (inactive)
27,C[N+](=O)[O-],-0.802% (inactive)
28,CC(C)OC(=O)Cc1ccccc1,0.809% (inactive)
29,ClCC(Br)CBr (centres undefined),-3.35% (inactive)
